The results in this text go back to PubChem BioAssay AID1259341 (Broad Institute, 2017).

Structures are written as SMILES. A number with no mark means an inactive call. Activity calls are given as the source filed them.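 How the source made its calls: active means activity change under -35% in any replicate well, with more than 20 beads read in that well; inactive means the rest.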

This test deals with Caspase recruitment domain-containing protein 9 (Homo sapiens) + E3 ubiquitin-protein ligase TRIM62 (Homo sapiens) (UniProt Q9H257+Q9BVG3). The test can be described thus: CARD9/TRIM62 protein interaction inhibitors – cell lysate, HEK293FT lysates, Luminex bead ELISA, primary screen (AID 1259341).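 Further: PE anti-Flag signal of Flag-CARD9 captured by myc-TRIM62 beads.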 To be noted: PE fluorescence, hits give low values, concentration not given here. For orientation: ELISA stands for enzyme-linked immunosorbent assay.
Chain of Caspase recruitment domain-containing protein 9 (Homo sapiens) + E3 ubiquitin-protein ligase TRIM62 (Homo sapiens) (Q9BVG3 whole entry, looked up, the tested form may be a part): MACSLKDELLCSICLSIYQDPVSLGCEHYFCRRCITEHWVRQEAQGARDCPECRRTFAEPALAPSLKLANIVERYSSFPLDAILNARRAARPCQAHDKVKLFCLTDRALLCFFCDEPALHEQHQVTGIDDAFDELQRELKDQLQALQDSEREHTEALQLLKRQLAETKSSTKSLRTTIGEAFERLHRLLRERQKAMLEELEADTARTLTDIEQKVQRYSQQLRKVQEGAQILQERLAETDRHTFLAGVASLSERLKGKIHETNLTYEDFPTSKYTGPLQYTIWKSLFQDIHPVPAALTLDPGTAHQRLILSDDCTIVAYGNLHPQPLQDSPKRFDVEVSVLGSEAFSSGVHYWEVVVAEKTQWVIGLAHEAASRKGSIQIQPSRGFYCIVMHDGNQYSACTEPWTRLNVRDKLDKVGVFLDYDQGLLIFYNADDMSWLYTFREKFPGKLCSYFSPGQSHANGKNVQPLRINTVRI
Chain of Caspase recruitment domain-containing protein 9 (Homo sapiens) + E3 ubiquitin-protein ligase TRIM62 (Homo sapiens) (Q9H257 whole entry, looked up, the tested form may be a part): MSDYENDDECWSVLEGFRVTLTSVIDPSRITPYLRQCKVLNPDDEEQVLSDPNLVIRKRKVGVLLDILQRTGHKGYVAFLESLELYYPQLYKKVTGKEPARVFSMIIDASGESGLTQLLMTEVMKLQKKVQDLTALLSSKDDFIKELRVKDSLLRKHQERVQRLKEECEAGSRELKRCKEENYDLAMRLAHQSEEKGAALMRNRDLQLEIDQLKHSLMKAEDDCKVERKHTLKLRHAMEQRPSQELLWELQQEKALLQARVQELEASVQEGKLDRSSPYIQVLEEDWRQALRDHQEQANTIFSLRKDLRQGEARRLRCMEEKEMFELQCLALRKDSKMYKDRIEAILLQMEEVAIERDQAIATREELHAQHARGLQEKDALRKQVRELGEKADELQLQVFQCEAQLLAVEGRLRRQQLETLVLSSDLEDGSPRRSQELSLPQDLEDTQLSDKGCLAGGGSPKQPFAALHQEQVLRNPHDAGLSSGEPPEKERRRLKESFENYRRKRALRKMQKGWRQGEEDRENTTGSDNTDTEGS
For `Cc1scc(C(=O)NCc2ccco2)c1-c1ccccc1`, the activity change, negative = inhibition is 1.82%. As for `C=CC(=O)N1CCCC2(CCN(CCN3CCCC3)C2=O)C1` (stereo unspecified), the activity change, negative = inhibition was -70.2% (active). For `O=C(COC(=O)c1ccc(S(=O)(=O)NCc2ccco2)cc1)Nc1ccc(Cl)cn1` the value was -0.897%; for `O=S(=O)(Nc1nc2ccccc2nc1NCc1ccco1)c1ccccc1`, 1.68%; for `COc1ccc(-c2nnc(-c3nc(Nc4ccc(NC(C)=O)cc4)c4ccccc4n3)o2)cc1`, 9.87%. For `Cc1c(C(=O)OCC2CCCO2)[nH]c2c1C(=O)CC(c1ccco1)C2` (stereo unspecified) the value was -1.75%. For `C[C@H](CO)N1C[C@H](C)[C@@H](CN(C)C(=O)C2CCCCC2)OCCCC[C@H](C)Oc2ccc(NS(=O)(=O)c3cn(C)cn3)cc2C1=O` the value was -7.17%; for `Cn1cccc1CNCCCSc1ncccn1`, 1.41%. On to `Cc1ccc(N2C(=O)c3ccccc3C2C(=O)c2ccc(O)cc2O)cc1` (stereo unspecified), for which the activity change, negative = inhibition is 12.1%. For `O=C1c2ccccc2-c2nc3ccccc3nc21`, the activity change, negative = inhibition is -4.55%. With `CS(=O)(=O)c1ccc2ccn(O)c2c1`, the activity change, negative = inhibition was -9.61%. For `Cc1ccccc1C(=O)Nc1cnc(N2CCC(C(N)=O)(N3CCCCC3)CC2)c(C(=O)O)c1` the value was -48.4% (active). Under `O=C(Cc1ccc(S(=O)(=O)N2CCOCC2)s1)Nc1nc2c(s1)CCCC2` stands -0.777%. Under `O=S(=O)(c1ccccc1)N1CC2CN(Cc3ccc(O)cc3)C2C1` (stereo unspecified) stands -21%; under `Nc1ccccc1Sc1nccc(C(F)(F)F)n1`, 3.66%; under `Cc1occc1C(=O)NCc1cccc(CNC(=O)c2ccoc2C)c1`, 3.25%.

For the compound `O=C(Nc1cccc2ccccc12)NC1CC1`, the activity change, negative = inhibition is -2.1%.

For `CCn1ccnc1C1CCN(C(=O)CCn2c(C)nc3ccccc32)CC1`, the activity change, negative = inhibition is -6.29%.

Take `CCc1nccn1CCC(=O)N1C[C@H](CO)C[C@H](CN2CCCC2)C1`: the activity change, negative = inhibition is 4.55%. Under `Cc1ccc(Nc2nc(C(=O)Nc3ccc(Cl)cc3)nc3ccccc23)cc1` stands -19.6%; under `O=C(NCc1ccco1)[C@@H]1CSC2c3ccccc3C(=O)N21` (stereo partly specified), -0.672%. Under `O=C(Nc1ccc2oc(-c3ccncc3)nc2c1)c1ccc2c(c1)OCCO2` stands -1.89%. Regarding `Cc1ccc(-c2nnc(-c3nc(Nc4nc5ccccc5s4)c4ccccc4n3)o2)cc1`, the activity change, negative = inhibition was -10.3%. As to `O=C(Nc1ncccc1O)c1ccc(OCC2CCCO2)cc1` (stereo unspecified), the activity change, negative = inhibition is 2.58%.

Take `Nc1cc2c(cc1-n1cccc1)OCCO2`: the activity change, negative = inhibition was 4.12%.

Regarding `O=C(O)c1cc(-c2ccc(-c3ccc(F)cc3)o2)nc2ccccc12`, the activity change, negative = inhibition was -7.53%.

Take `O=[N+]([O-])c1c(NCCCO)cc(SCc2ccco2)c2nonc12`: the activity change, negative = inhibition was 15.3%. With `Cc1ccc(C(=O)Nc2ccc(N3CCC(C(N)=O)(N4CCCCC4)CC3)c(C(=O)O)c2)cc1`, the activity change, negative = inhibition is -42.4%. In the case of `O=c1oc(-c2ccccc2)nc2sc3c(c12)CCC3`, the activity change, negative = inhibition is 0.684%.

Take `Cc1sc2ncnc(SCc3ccco3)c2c1C`: the activity change, negative = inhibition is -1.85%. With `NC(=O)C1(N2CCCCC2)CCN(c2ccc(NC(=O)c3cccc(Cl)c3)cc2C(=O)O)CC1`, the activity change, negative = inhibition is -49% (active).

With `COc1ccc(-c2nc(C)c(C(C)=O)n2O)cc1OC`, the activity change, negative = inhibition was -2.22%.

With `CCN1CCN(C(=O)c2cc(-c3ccco3)nc3ccccc23)CC1`, the activity change, negative = inhibition is 4.84%. In the case of `CC(C)(C)c1ccc(-c2nc(C#N)c(NCc3ccncc3)o2)cc1`, the activity change, negative = inhibition was 6.53%. For `COc1ccc(CNC(=O)c2nc(Nc3ccc(C)cc3)c3ccccc3n2)cc1` the value was -5.2%.

As to `O=C(Nc1nc(-c2ccco2)c(-c2ccco2)s1)C1CCC1`, the activity change, negative = inhibition is -9.96%.
